Experimental data as given in PubChem BioAssay.
Active and inactive are the calls of the source.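 The calls were made as follows, unless noted: active = inhibition above 50%; inactive = the rest.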

Test: antimalarial activity against Dd2 strain (AID 2302;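 active = growth inhibition above 50% at the single 2 µM test dose, taken to imply half-maximal potency below 2 µM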;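 also: 0% = DMSO untreated growth and 100% = chloroquine plus artemisinin killed control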)
Settings: P. falciparum Dd2 in RBCs, LDH growth readout, 72 h; at 2 µM; hits give high values

Compound | growth inhibition
Cn1c2c(c3ccccc31)CN(CCC1(c3ccc(Cl)c(Cl)c3)CN(C(=O)Cc3ccccc3)CCO1)CC2 (stereo not drawn) | 91% (active)
O=C(NCc1ccc(F)cc1)Nc1ccc(-c2cccc(-c3nc4ccc(F)cc4[nH]3)c2)cc1 | 99% (active)
COc1ccc(/C=C/C(=O)N2CCc3cc4nccc(N5CCN6CCC[C@H]6C5)c4cc32)cc1 | 98% (active)
CS(=O)(=O)Nc1cccc(-c2cnc3[nH]cc(-c4cc(N)cc(C(=O)O)c4)c3c2)c1 | 96% (active)
CCN(CC)CCN(Cc1ccc(-c2ccc(C(F)(F)F)cc2)cc1)C(=O)Cn1c(CCc2ccc(F)c(F)c2F)nc(=O)c2cccnc21 | 20% (inactive)
Cc1cc(N2CCOCC2)nc2ccc(NC(=O)c3ccc(Cl)c([N+](=O)[O-])c3)cc12 | 15% (inactive)
CCOc1cccc(C(=O)Nc2ccc(-c3nc4ccccc4[nH]3)cc2)c1 | 30% (inactive)
O=C(NCCCCN1CCC(c2ccc([N+](=O)[O-])cc2)CC1)c1ccc(NC(=O)c2ccc(Cl)cc2)cc1 | 55% (active)
O=C(Nc1cccc(-c2ccc(CN3CCNCC3)cc2)c1)c1cccc(Cl)c1 | 4% (inactive)
Cc1cc(N(C)C)nc(Nc2ccc(NC(=O)C(C)Oc3ccccc3)cc2)n1 (stereo not drawn) | 30% (inactive)
CCN(CC)CCN(Cc1ccc(-c2ccc(C(F)(F)F)cc2)cc1)C(=O)Cn1c(CCc2ccc(F)cc2)nc(=O)c2sccc21 | 90% (active)
Cc1ncc([N+](=O)[O-])n1CCOC(=O)NC(NCC1COc2ccccc2O1)C(Cl)(Cl)Cl (stereo not drawn) | 78% (active)
COC(=O)c1ccc(CN2CCC(N(Cc3cccc(Oc4ccccc4)c3)S(=O)(=O)c3ccc(NC(C)=O)cc3)CC2)cc1 | 86% (active)
COc1ccc(CN2CCC(N3CC(c4ccccc4)(c4ccccc4)OCC3=O)C2)c(O)c1 (stereo not drawn) | 27% (inactive)
CC(C)Oc1ccc(C=CC(=O)Nc2noc3ccccc23)cc1 | 95% (active)
N#Cc1ccc(Cn2ccc3c4c(N)nc(N)nc4ccc32)cc1 | 95% (active)
CC(=O)c1cccc(Nc2nc3c(C#N)c(OCc4cc(Cl)cc(Cl)c4)ccc3[nH]2)c1 | 45% (inactive)
CCN(CC)CCCN(Cc1ccc(-c2ccc(C(F)(F)F)cc2)cc1)C(=O)Cn1c(SCc2cccc(F)c2F)cc(=O)c2ccccc21 | 82% (active)
Cc1[nH]c(C)c(-c2ccc(OCCOc3ccc(C(F)(F)F)cn3)cc2)c(=O)c1Br | 97% (active)
CC(C)CCOc1ccc(NC(=O)c2cccs2)cc1 | 95% (active)

Compound | growth inhibition
CCN1CCN(c2ccc(Nc3ccnc4ccc(Br)cc34)cc2)CC1 | 86% (active)
CC1(C)N=C(NC(=O)Nc2ccc([N+](=O)[O-])cc2)N=C(N)N1OCc1cccc2ccccc12 | 21% (inactive)
CC(O)C1CCCCN1C(=O)c1cccc(-c2cccc(-c3nc4ccc(F)cc4[nH]3)c2)c1 (stereo not drawn) | 99% (active)
COc1cccc(-c2cccc(-c3ccc(NC(=O)c4ccc([N+](=O)[O-])o4)cc3)n2)c1 | 94% (active)
N#Cc1ccc2c(c1)CN(C1CCC(NC(=O)c3cc(-c4ccc(Cl)cc4)cs3)CC1)CCC2 (stereo not drawn) | 99% (active)
CCOc1ccc2nc3cc(NC(=O)c4ccco4)ccc3c(N)c2c1 | 56% (active)
COc1ccc2ncc(F)c([C@@H](O)CN3CCC(NCc4cc5c(cn4)OCS5)CC3)c2c1 | 98% (active)
FC(F)(F)c1ccc2nccc(NCc3ccccc3)c2c1 | 56% (active)
COc1ccc(CN2CCCN(Cc3cccc(C(=O)Nc4ccc(C(C)(C)C)cc4)c3)CC2)cc1 | 3% (inactive)
CCc1ccc(C(=O)NC(=O)c2ccccc2O)cc1 | 84% (active)
COc1ccc(N2CCN(CCCNC(=O)c3ccc(NC(=O)c4cc(Cl)cc(Cl)c4)cc3)CC2)c(OC)c1 | 79% (active)
CCCC(=O)Nc1ccc(OCCCN(Cc2ccccc2F)c2ccc(C#N)c(C(F)(F)F)c2)cc1 | 93% (active)
CN(C)c1ccc(C2c3nc[nH]c3CCN2C(=O)Nc2cccc([N+](=O)[O-])c2)cc1 (stereo not drawn) | 15% (inactive)
COc1cccc(NC(=O)Nc2ccc(Nc3nc(C)cc(N(C)C)n3)cc2)c1 | 100% (active)
CCn1ncc2c(N3CCCC3=O)cc(C(=O)N[C@@H](Cc3ccccc3)[C@H](O)CNC(C)(C)c3cccc(C(F)(F)F)c3)cc21 | 99% (active)
Fc1cccc(COc2ccc(-n3ccc4c(NCCCn5ccnc5)ncnc43)cc2Cl)n1 | 29% (inactive)
N#Cc1cccc(C(=O)NC2CCN(CCCCCNC(=O)/C=C/c3ccc(Cl)c(Cl)c3)CC2)c1 | -1% (inactive)
Cc1[nH]c(C)c(-c2ccc(C(=O)c3ccc(Cl)cc3)cc2)c(=O)c1Cl | 95% (active)
Fc1ccc(-c2nc(NCc3cccc(C(F)(F)F)c3)nn2-c2cccc(C(F)(F)F)c2)cc1C(F)(F)F | 58% (active)

Test: human hepatoma cell viability loss – ATP luminescence, cytotoxicity control for P. falciparum antimalarial project, primary screen (AID 2303);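 also: 0% = DMSO wells and 100% = digitonin-killed cells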
Settings: HepG2 viability, 24-48 h, at 10 µM, hits give high values

Compound | inhibition
Cn1c2c(c3ccccc31)CN(CCC1(c3ccc(Cl)c(Cl)c3)CN(C(=O)Cc3ccccc3)CCO1)CC2 (stereo not drawn) | 22% (inactive)
O=C(NCc1ccc(F)cc1)Nc1ccc(-c2cccc(-c3nc4ccc(F)cc4[nH]3)c2)cc1 | 31% (inactive)
COc1ccc(/C=C/C(=O)N2CCc3cc4nccc(N5CCN6CCC[C@H]6C5)c4cc32)cc1 | -3% (inactive)
CS(=O)(=O)Nc1cccc(-c2cnc3[nH]cc(-c4cc(N)cc(C(=O)O)c4)c3c2)c1 | 40% (inactive)
CCN(CC)CCN(Cc1ccc(-c2ccc(C(F)(F)F)cc2)cc1)C(=O)Cn1c(CCc2ccc(F)c(F)c2F)nc(=O)c2cccnc21 | 29% (inactive)
Cc1cc(N2CCOCC2)nc2ccc(NC(=O)c3ccc(Cl)c([N+](=O)[O-])c3)cc12 | 12% (inactive)
CCOc1cccc(C(=O)Nc2ccc(-c3nc4ccccc4[nH]3)cc2)c1 | 40% (inactive)
O=C(NCCCCN1CCC(c2ccc([N+](=O)[O-])cc2)CC1)c1ccc(NC(=O)c2ccc(Cl)cc2)cc1 | 15% (inactive)
O=C(Nc1cccc(-c2ccc(CN3CCNCC3)cc2)c1)c1cccc(Cl)c1 | 30% (inactive)
Cc1cc(N(C)C)nc(Nc2ccc(NC(=O)C(C)Oc3ccccc3)cc2)n1 (stereo not drawn) | 2% (inactive)
CCN(CC)CCN(Cc1ccc(-c2ccc(C(F)(F)F)cc2)cc1)C(=O)Cn1c(CCc2ccc(F)cc2)nc(=O)c2sccc21 | 100% (active)
Cc1ncc([N+](=O)[O-])n1CCOC(=O)NC(NCC1COc2ccccc2O1)C(Cl)(Cl)Cl (stereo not drawn) | -9% (inactive)
COC(=O)c1ccc(CN2CCC(N(Cc3cccc(Oc4ccccc4)c3)S(=O)(=O)c3ccc(NC(C)=O)cc3)CC2)cc1 | -1% (inactive)
COc1ccc(CN2CCC(N3CC(c4ccccc4)(c4ccccc4)OCC3=O)C2)c(O)c1 (stereo not drawn) | 10% (inactive)
CC(C)Oc1ccc(C=CC(=O)Nc2noc3ccccc23)cc1 | 2% (inactive)
N#Cc1ccc(Cn2ccc3c4c(N)nc(N)nc4ccc32)cc1 | 64% (active)
CC(=O)c1cccc(Nc2nc3c(C#N)c(OCc4cc(Cl)cc(Cl)c4)ccc3[nH]2)c1 | 29% (inactive)
CCN(CC)CCCN(Cc1ccc(-c2ccc(C(F)(F)F)cc2)cc1)C(=O)Cn1c(SCc2cccc(F)c2F)cc(=O)c2ccccc21 | 45% (inactive)
Cc1[nH]c(C)c(-c2ccc(OCCOc3ccc(C(F)(F)F)cn3)cc2)c(=O)c1Br | 25% (inactive)
CC(C)CCOc1ccc(NC(=O)c2cccs2)cc1 | 11% (inactive)

Compound | inhibition
CCN1CCN(c2ccc(Nc3ccnc4ccc(Br)cc34)cc2)CC1 | 37% (inactive)
CC1(C)N=C(NC(=O)Nc2ccc([N+](=O)[O-])cc2)N=C(N)N1OCc1cccc2ccccc12 | 35% (inactive)
CC(O)C1CCCCN1C(=O)c1cccc(-c2cccc(-c3nc4ccc(F)cc4[nH]3)c2)c1 (stereo not drawn) | 42% (inactive)
COc1cccc(-c2cccc(-c3ccc(NC(=O)c4ccc([N+](=O)[O-])o4)cc3)n2)c1 | 98% (active)
N#Cc1ccc2c(c1)CN(C1CCC(NC(=O)c3cc(-c4ccc(Cl)cc4)cs3)CC1)CCC2 (stereo not drawn) | 36% (inactive)
CCOc1ccc2nc3cc(NC(=O)c4ccco4)ccc3c(N)c2c1 | 36% (inactive)
COc1ccc2ncc(F)c([C@@H](O)CN3CCC(NCc4cc5c(cn4)OCS5)CC3)c2c1 | 16% (inactive)
FC(F)(F)c1ccc2nccc(NCc3ccccc3)c2c1 | 18% (inactive)
COc1ccc(CN2CCCN(Cc3cccc(C(=O)Nc4ccc(C(C)(C)C)cc4)c3)CC2)cc1 | 46% (inactive)
CCc1ccc(C(=O)NC(=O)c2ccccc2O)cc1 | -4% (inactive)
COc1ccc(N2CCN(CCCNC(=O)c3ccc(NC(=O)c4cc(Cl)cc(Cl)c4)cc3)CC2)c(OC)c1 | 21% (inactive)
CCCC(=O)Nc1ccc(OCCCN(Cc2ccccc2F)c2ccc(C#N)c(C(F)(F)F)c2)cc1 | 7% (inactive)
CN(C)c1ccc(C2c3nc[nH]c3CCN2C(=O)Nc2cccc([N+](=O)[O-])c2)cc1 (stereo not drawn) | -5% (inactive)
COc1cccc(NC(=O)Nc2ccc(Nc3nc(C)cc(N(C)C)n3)cc2)c1 | 14% (inactive)
CCn1ncc2c(N3CCCC3=O)cc(C(=O)N[C@@H](Cc3ccccc3)[C@H](O)CNC(C)(C)c3cccc(C(F)(F)F)c3)cc21 | 10% (inactive)
Fc1cccc(COc2ccc(-n3ccc4c(NCCCn5ccnc5)ncnc43)cc2Cl)n1 | 14% (inactive)
N#Cc1cccc(C(=O)NC2CCN(CCCCCNC(=O)/C=C/c3ccc(Cl)c(Cl)c3)CC2)c1 | 11% (inactive)
Cc1[nH]c(C)c(-c2ccc(C(=O)c3ccc(Cl)cc3)cc2)c(=O)c1Cl | -1% (inactive)
Fc1ccc(-c2nc(NCc3cccc(C(F)(F)F)c3)nn2-c2cccc(C(F)(F)F)c2)cc1C(F)(F)F | 2% (inactive)
